Measurements reported in PubChem BioAssay (NCATS).
Inconclusive results are not listed. Calls of active or inactive are those of the source. Calls come from the whole dose curve; as a rule, active = well fitted curve in the direction sought with a large enough effect; inconclusive = small, poorly fitted or top-dose-only effect, or another doubt; inactive = no such curve, though single readings can be large; an effect the other way counts as inactive or inconclusive.

Assays:
[1] = molecular target: Phospholipid hydroperoxide glutathione peroxidase GPX4 (Homo sapiens) (UniProt P36969); experiment: Primary qHTS Assay for Inhibitors of Recombinant Selenoprotein Glutathione Peroxidase 4 (GPX4) (AID 1845192); details: recombinant GPX4, GR-coupled NADPH fluorescence, 15 min; series mostly up to 50 µM; note: nearly all actives have a fitted effect of over 65% in size
How it was run: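 NADPH consumption, followed by fluorescence at 340/450 nm between 0 and 15 min, reports GPX4 activity via coupled glutathione reductase (100 nM). Enzyme 200 nM was pre-exposed to compound 30 min; 0.5 mM cumene hydroperoxide and 1 mM GSH served as substrates.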

[2] = molecular target: Luciferin 4-monooxygenase (Photinus pyralis) (UniProt P08659); experiment: Primary firefly luciferase (FLuc) qHTS assay for identification of artifact compounds. (AID 1845220); details: purified firefly luciferase, luminescence, 5 min; series mostly up to 54.1 µM; note: nearly all actives have a fitted effect of over 60% in size
How it was run: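 FLuc 10 nM; luciferin 10 uM; ATP 10 uM; Tris-acetate pH 7.6, Mg-acetate 10 mM; 15 min RT preincubation; 5 min reaction; luminescence.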

[3] = Primary fluorescence-based thiol-reactive (MSTI) qHTS assay for identification of artifact compounds. (AID 1845221); details: MSTI thiol-reactivity probe, 1 h; series mostly up to 53.8 µM;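 note: thiol-reactive compounds lower the probe fluorescence signal; nearly all actives have a fitted effect of over 65% in size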
How it was run: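 MSTI probe at 4 uM final in 2% DMSO/PBS pH 7.4; compounds, 1 h at room temperature in dark. Fluorescence Ex/Em 525/598 nm, normalised to Acetyl-MSTI and MSTI, fitted to 4-parameter Hill.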

[4] = system: Nanoluciferase (engineered Oplophorus gracilirostris luciferase); experiment: Primary Nanoluciferase (NLuc) qHTS assay for identification of artifact compounds. (AID 1845222); details: NLuc-conditioned medium, Nano-Glo luminescence, 5 min; series mostly up to 54.1 µM;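 note: NLuc secreted into diluted conditioned medium of S16 cells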
How it was run: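 NLuc from S16 cell medium (1:55) plus test compounds, 15 min, room temperature. Luminescence after Nano-Glo (1:100) addition, 5 min.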

[5] = Primary redox qHTS assay for identification of artifact compounds. (AID 1845223); details: Amplex Red/HRP redox cycling with DTT, fluorescence; series mostly up to 53.8 µM
How it was run: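 Amplex Red (25 uM) and HRP (250 mU/mL) in HBSS, with compounds for 15 min, then 250 uM DTT for 30 min, room temperature, dark. Fluorescence 525/598 nm read; normalized to DMSO and 10 uM DA3003; Hill fit.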

Measured: Potency

Sequence of Phospholipid hydroperoxide glutathione peroxidase GPX4 (Homo sapiens) (P36969 whole entry, looked up): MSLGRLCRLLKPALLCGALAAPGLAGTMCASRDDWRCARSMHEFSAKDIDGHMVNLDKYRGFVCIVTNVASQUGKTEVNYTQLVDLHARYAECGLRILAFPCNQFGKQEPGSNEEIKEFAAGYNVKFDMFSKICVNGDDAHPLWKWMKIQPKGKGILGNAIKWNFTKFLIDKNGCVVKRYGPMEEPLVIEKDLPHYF

COc1ccc(CCO[C@@H]2CCCC[C@H]2N2CC[C@@H](O)C2)cc1OC
inactive: all assays above

CC1(C)CCC[C@]2(C)[C@H]3CC(=O)O[C@]3(C)CC[C@@H]12
inactive: all assays above

Cc1cc(C(=O)N2Cc3cnn(C)c3Nc3ccccc32)ccc1CNC(=O)N1CCC[C@H]1C(=S)N1CCCN(C)CC1
inactive: all assays above

CC1(C)CC2C(C1)C(C)(O)C13CC1(COC3=O)C2O (stereo not given)
inactive: all assays above

CC(C)(O)C1CCC(C)(C2CCC3(C)C4CCC5C(C)(C(=O)OC6OC(CO)C(O)C(O)C6O)C(O)CC(O)C56CC46CCC23C)O1 (stereo not given)
inactive: all assays above

CC#CC(=O)N1CCC[C@H]1c1nc(-c2ccc(C(=O)Nc3ccccn3)cc2)c2c(N)nccn12
inactive: all assays above

CC12CCC(OC3OC(CO)C(O)C(OC4OC(CO)C(O)C(O)C4O)C3O)CC1=CCC1C2CCC2(C)/C(=C3/COC(=O)C3)CCC12O (stereo not given)
inactive: all assays above

Cc1ccccc1CN1C2=NCCN2C(=O)C2=C1CCN(Cc1ccccc1)C2
inactive: all assays above

Cc1cc(Nc2ncc3cc(-c4c(Cl)cccc4Cl)c(=O)n(C)c3n2)ccc1F
inactive: all assays above
